Data published in PubChem BioAssay (Tox21).
Results filed as inconclusive are left out. Calls of active or inactive are those of the source. The call rests on the fitted dose curve; in most records, active means well fitted inhibition curve with a large enough effect in the signal ratio in the repeat runs, with a control signal flat; inconclusive means weak or mixed curves, or effect the other way; inactive means flat fitted curve, though single readings scatter; the % refers to the signal ratio.

Target: D(2) dopamine receptor (Homo sapiens) (UniProt P14416)
Sequence (P14416 whole entry, looked up): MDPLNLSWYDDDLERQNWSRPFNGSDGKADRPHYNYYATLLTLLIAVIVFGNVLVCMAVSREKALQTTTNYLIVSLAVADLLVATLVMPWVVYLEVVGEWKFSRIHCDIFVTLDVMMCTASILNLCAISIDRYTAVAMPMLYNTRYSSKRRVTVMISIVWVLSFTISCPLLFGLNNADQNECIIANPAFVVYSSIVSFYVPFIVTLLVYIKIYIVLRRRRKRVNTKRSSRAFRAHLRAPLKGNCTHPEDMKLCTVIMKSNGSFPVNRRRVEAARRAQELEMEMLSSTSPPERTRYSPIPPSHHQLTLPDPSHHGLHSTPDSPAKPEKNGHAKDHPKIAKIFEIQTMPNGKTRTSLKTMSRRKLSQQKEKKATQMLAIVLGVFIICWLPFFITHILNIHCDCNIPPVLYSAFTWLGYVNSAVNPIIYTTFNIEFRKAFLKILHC
Experiment: Dopamine D2 receptor (DRD2) small molecule antagonists, cell-based qHTS assay (AID 1963595)
Details: HEK293-DRD2 cAMP HTRF antagonist mode; series mostly up to 92.4 µM; activity change, negative = inhibition: at the top concentration
Source text: National Center for Advancing Translational Sciences [NCATS]
Division of Preclinical Innovation [DPI]
U.S. Environmental Protection Agency [EPA]
National Institutes of Environmental Health Sciences [NIEHS]
National Toxicology Program [NTP]
U.S. Food and Drug Administration [FDA]
DRD2 is the D2 subtype of the dopamine receptor, which is coupled to Gi subtype of G protein-coupled receptor. This G protein-coupled receptor inhibits adenylyl cyclase activity. The DRD2-HEK293 cell line stably expressing D2 dopamine receptor can be used for screening agonists and antagonists of interactions between D2 and its ligands. The Hek293-DRD2 cAMP assay is based on HTRF technology. It measures changes of cAMP accumulation in response to Gi coupled GPCR activation or inhibition.
Tox21 Assay Protocol Summary:
DRD2-Hek293 cells were dispensed at 600 cells/3uL/well in 1536-well white plates using a Multidrop Dispenser. After the assay plates were incubated at a 37 C/5% CO2 incubator for 24 h, 1 uL of Ro20-1724 at final concentration of 0.1 mM was transferred to the assay plate by a Flying Reagent Dispenser. Following Ro20-1724 addition, 23 nL of compound dissolved in DMSO, positive controls or DMSO only was added to the assay plates via Wako pintool station. The assay plates were incubated at room temperature for 10 min. Next, 1 uL of mixture of NKH477 (final concentration at 200 nM) and quinpirole (final concentration at 12 nM) was added into the plates. After the assay plates were incubated at room temperature for an additional 30 min, 2.5 ul/well of cAMP-d2 and 2.5 ul/well of anti-cAMP-cryptate were added respectively into the assay plates using a Flying Reagent Dispenser. The plates were incubated at room temperature for 1 h. The fluorescence intensity in the plates was measured at 340 nm excitation and 665 & 620 nm emission by an Envision plate reader.
On the % scale 0 is the no-effect control and ±100 the full control effect; potency means the concentration at half of the fitted maximal effect.

Row | Structure (SMILES) | activity change, negative = inhibition | Potency
1 | ClC(Cl)=C(Cl)Cl | -0.298% (inactive) | 
2 | CCn1cc[n+](C)c1 (tested in a mixture with another compound) | 18% (inactive) | 
3 | CC(C)CBr | 11.1% (inactive) | 
4 | O=CCCl | 6.74% (inactive) | 
5 | CCCCCCCCBr | 9.08% (inactive) | 
6 | CC(C)(C)C(=O)C(Oc1ccc(Cl)cc1)n1cncn1 (stereo not given) | -7% (inactive) | 
7 | O=C(Nc1ccccc1)N(Cc1ccc(Cl)cc1)C1CCCC1 | 2.3% (inactive) | 
8 | C=CCOC(C)=O | -1.81% (inactive) | 
9 | CC1(c2ccc(Oc3ccccc3)cc2)OC(=O)N(Nc2ccccc2)C1=O (stereo not given) | -19% (inactive) | 
10 | CCC[CH2][Sn]([CH2]CCC)([CH2]CCC)[CH2]CCC |  | 38.6 µM (active)
11 | CC(C)c1c(CN(C)C(C)Cc2ccccc2)n(C)n(-c2ccccc2)c1=O (stereo not given) | 25% [at 42.5 µM] (inactive) | 
12 | Nc1n[nH]c(N)n1 | 2.04% (inactive) | 
13 | O=C(O)C(O)C(O)C(=O)O (stereo not given) | -0.648% (inactive) | 
14 | CCC1(c2ccccc2)C(=O)N=C(O)NC1=O (stereo not given) | 12.7% (inactive) | 
15 | CCCCOC(=O)c1ccccc1N | -1.21% (inactive) | 
16 | CCOC(=O)/C=C(C)/C=C/C[C@@H](C)CCCC(C)C | 6.33% (inactive) | 
17 | CC(=O)c1cc(C(C)(C)C)cc2c1CCC2(C)C | 3.7% (inactive) | 
18 | COC(=O)C(C)N(C(=O)Cc1ccccc1)c1c(C)cccc1C (stereo not given) | 0.0142% (inactive) | 
19 | COC(=O)N(C(=O)N1CO[C@@]2(C(=O)OC)Cc3cc(Cl)ccc3C2=N1)c1ccc(OC(F)(F)F)cc1 | 6.32% (inactive) | 
20 | CC(=O)[O-].CC(=O)[O-].O.O.[Cd+2] | -1.6% (inactive) | 

Row | Structure (SMILES) | activity change, negative = inhibition | Potency
21 | C=CC(=O)OCC(COC(=O)C=C)(COC(=O)C=C)COC(=O)C=C |  | 54.5 µM (active)
22 | CCCCc1ccc(O)cc1 | -3.62% (inactive) | 
23 | CCC(=O)c1ccc(Cl)cc1 | 1.18% (inactive) | 
24 | CC(C)C(Nc1ccc(C(F)(F)F)cc1Cl)C(=O)OC(C#N)c1cccc(Oc2ccccc2)c1 (stereo not given) | -3.21% (inactive) | 
25 | Clc1cc(Cl)c(-c2cc(Cl)c(Cl)cc2Cl)cc1Cl | -0.716% [at 42.5 µM] (inactive) | 
26 | CC1=C2C[C@H]3[C@@H](CC=C4C[C@@H](O)CC[C@@]43C)[C@@H]2CC[C@]12O[C@@H]1C[C@H](C)CN[C@H]1[C@H]2C | 0.276% [at 42.5 µM] (inactive) | 
27 | CC(C)COP(=O)(OCC(C)C)OCC(C)C | 4.66% (inactive) | 
28 | O=c1[nH]c2cc(Cl)ccc2n1C1CCNCC1 | 1.9% [at 42.5 µM] (inactive) | 
29 | Cc1cc(SCc2sc(-c3ccc(C(F)(F)F)c(F)c3)nc2C)ccc1OCC(=O)O | -5.91% (inactive) | 
30 | CCC1CCC(=O)O1 (stereo not given) | -15% (inactive) | 
31 | CC(CC(C#N)(c1ccccc1)c1ccccc1)N(C)C (stereo not given) | -0.863% (inactive) | 
32 | CC(c1ccccc1)(c1ccc(O)cc1)c1ccc(O)cc1 | 2.14% (inactive) | 
33 | CCCCc1ccccc1 | 22.7% (inactive) | 
34 | C=CCC1(C(C)CC)C(=O)NC(=O)NC1=O (stereo not given) | -4.55% [at 42.5 µM] (inactive) | 
35 | CCOP(=S)(OCC)OC(Cl)C(Cl)(Cl)Cl (stereo not given) | -1.12% (inactive) | 
36 | O=C(CCl)NCO | 4.48% (inactive) | 
37 | Cc1ccc(N(SC(F)(Cl)Cl)S(=O)(=O)N(C)C)cc1 |  | 3.06 µM (active)
38 | CC(=O)NC1CCSC1=O (stereo not given) | -11.3% [at 42.5 µM] (inactive) | 
39 | CC(C)CC#N | 10.9% (inactive) | 
40 | CCOP(=S)(OCC)Oc1nc(Cl)n(C(C)C)n1 | -12.6% (inactive) | 
